Assay [1] addresses Lysosomal acid glucosylceramidase (Homo sapiens) (UniProt P04062). As to the kind of experiment: Glucocerebrosidase-p2 (AID 348; in the data active means potency below about 10 µM; further: potency means the concentration at half of the fitted maximal effect). The note with it: purified GBA, blue fluorogenic substrate, 40 min. In outline: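 Normal human glucocerebrosidase (0.2 nM) with blue fluorogenic substrate (80 uM final) in citrate/phosphate pH 5.9 with 10mM sodium taurocholate, 0.01% tween-20; 40 min RT, NaOH/glycine stop; fluorescence Ex 365/Em 440; AC50 from a titration from 0.6 nM upwards.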

Assay [2] is described as follows: AP1 Signaling Pathway (AID 357; active means well fitted curve in either direction with a large enough effect, not every such curve was filed as active; further: on the % scale 0 is the no-effect control and ±100 the full control effect). Conditions: ME-180 AP-1-bla reporter, EGF-induced, beta-lactamase ratio, 5 h; at 7.69 µM (top of the series) unless noted. In outline: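 Cells are seeded overnight, exposed to compound titrations and an EC50 level of EGF for 5 hours at 37 °C, then loaded with CCF4 dye for 2.5 hours. Beta-lactamase activity under the AP-1 element is read as a blue/green ratio.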

Assay [3] has as its target Cytochrome P450 1A2 (Homo sapiens) (UniProt P05177). As to the kind of experiment: p450-cyp1a2 (AID 410; calls by dose curve; further: potency means the concentration at half of the fitted maximal effect). The note with it: recombinant CYP1A2, luciferin-ME demethylation, luminescence; series mostly up to 57 µM. In outline: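 20nM CYP1A2, 100uM Luciferin-ME (=Km), 100mM KPO4; cpd 10 min RT; +NADPH regen, 60 min RT; stop/detect 20 min; luminescence. Normalized to furafylline 57 uM = full inhibition.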

Assay [4] concerns the target Glucocorticoid receptor (Homo sapiens) (UniProt P04150). As to the kind of experiment: GR-GFP Redistribution (AID 450;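 active means compounds whose dose series gives a full or clear partial fitted curve of increased nuclear translocation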; further: potency means the concentration at half of the fitted maximal effect). The note with it: U2OS GR-GFP nuclear translocation, laser cytometry, 2 h.
Assay [5] has the same target. The assay is described as follows: GR-EFC Redistribution (AID 451; calls by dose curve; further: potency means the concentration at half of the fitted maximal effect). The note with it: CHO-K1 GR-EFC translocation, beta-gal luminescence, 2 h. In outline: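 CHO-K1 cells stably expressing nuclear-localized β-gal enzyme acceptor and GR fused C-terminally to the enzyme donor fragment; ligand-driven nuclear translocation restores β-gal by complementation. Compounds titrated up to 46 uM final, 2 h at 37 °C; luminescence read.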

The target in assay [6] is Mitogen-activated protein kinase 10 (Mus musculus) (UniProt Q61831). As to the kind of experiment: JNK3 AlphaScreen Assay (AID 530; active means well fitted curve in either direction with a large enough effect, not every such curve was filed as active;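 further: kinase came from lysate of stimulated human HepG2 cells; signal reports phosphorylation of biotinylated GST-cJun 1-79 at Ser73 with 10 µM ATP; on the % scale 0 is the no-effect control and ±100 the full control effect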). The note with it: JNK3 lysate, c-Jun phosphorylation; series mostly up to 57.1 µM. In outline:
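Biotinylated GST-cJun(1-79) served as substrate for JNK3 in HepG2 lysates stimulated with IL-1beta and TNF-alpha. ATP was 10 uM final, pH 7.6. Ser73 phosphorylation was quantified by AlphaScreen (680 nm excitation).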

Assay [7] deals with 3',5'-cyclic-AMP phosphodiesterase 4B (Homo sapiens) (UniProt Q07343). The assay is described as follows: qHTS Assay for Inhibitors of PDE-IV (AID 607; active means well fitted activation curve with a large enough effect in the main read-out, with a control signal flat, not every such curve was filed as active; further: % of control where 0% means no effect). The note with it: HEK293 ACTOne CNG channel cells, membrane potential fluorescence; series mostly up to 22.9 µM. In outline: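 ACTOne HEK293 cells carry a modified cAMP-gated CNG channel and express endogenous PDE4; plated 1000 cells/well, compounds up to 22.9 uM final. Membrane-potential dye fluorescence (ex 535/em 590) was read; parental cells received 10 uM forskolin + 100 uM RO 20-1724.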
Chain of 3',5'-cyclic-AMP phosphodiesterase 4B (Homo sapiens) (Q07343 whole entry, looked up): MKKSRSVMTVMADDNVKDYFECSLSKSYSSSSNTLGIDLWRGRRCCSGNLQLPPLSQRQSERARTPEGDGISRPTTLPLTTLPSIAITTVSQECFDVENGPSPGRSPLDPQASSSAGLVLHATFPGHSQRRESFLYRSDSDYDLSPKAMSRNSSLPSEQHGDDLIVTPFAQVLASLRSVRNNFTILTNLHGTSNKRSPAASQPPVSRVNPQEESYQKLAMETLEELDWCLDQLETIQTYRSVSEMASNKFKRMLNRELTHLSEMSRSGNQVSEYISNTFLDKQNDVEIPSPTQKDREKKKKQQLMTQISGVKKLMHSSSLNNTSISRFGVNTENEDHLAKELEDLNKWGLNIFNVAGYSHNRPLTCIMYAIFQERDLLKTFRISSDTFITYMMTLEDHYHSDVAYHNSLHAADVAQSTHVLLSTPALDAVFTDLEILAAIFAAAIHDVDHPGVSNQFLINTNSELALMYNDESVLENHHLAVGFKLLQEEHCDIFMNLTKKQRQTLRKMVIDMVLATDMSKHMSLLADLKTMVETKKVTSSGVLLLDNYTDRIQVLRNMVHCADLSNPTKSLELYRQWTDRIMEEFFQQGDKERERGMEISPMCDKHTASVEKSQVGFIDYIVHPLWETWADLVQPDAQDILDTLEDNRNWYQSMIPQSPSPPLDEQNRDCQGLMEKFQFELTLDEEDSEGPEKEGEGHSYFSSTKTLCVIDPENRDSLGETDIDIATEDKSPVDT
In general terms: In qHTS, concentration-response curves come from the screen itself.

Assay [8] deals with Cytochrome P450 3A4 (Homo sapiens) (UniProt P08684). The assay is described as follows: qHTS Assay for Inhibitors and Substrates of Cytochrome P450 3A4 (AID 884). Further: potency means the concentration at half of the fitted maximal effect; nearly all actives have a fitted effect of over 50% in size. The note with it: recombinant CYP3A4, Luciferin-PPXE luminescence; series mostly up to 57.1 µM. In outline:
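Luminescent readout of luciferin produced by CYP3A4 (20 nM) dealkylation of Luciferin-PPXE, 25 uM (its KM). NADPH-driven reaction ran 60 min at RT after 10 min compound preincubation; data scaled to 57 uM ketoconazole as 100% inhibition.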

Assay [9] has the same target. The assay is described as follows: qHTS Assay for Activators of Cytochrome P450 3A4 (AID 885). Further: nearly all actives have a fitted effect of over 65% in size. The note with it: recombinant CYP3A4, Luciferin-PPXE luminescence, 60 min; series mostly up to 57.1 µM. In outline: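 CYP3A4 activity: Luciferin-PPXE O-dealkylation, 25uM substrate, 200mM KPO4, RT throughout. Read-out is luciferase luminescence; higher values reflect activation.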

The target of assay [10] is Cytochrome P450 2C19 (Homo sapiens) (UniProt P33261). The assay is described as follows: qHTS Assay for Inhibitors and Substrates of Cytochrome P450 2C19 (AID 899). Further: potency means the concentration at half of the fitted maximal effect; nearly all actives have a fitted effect of over 60% in size. Conditions: recombinant CYP2C19, luciferin-H EGE luminescence; series mostly up to 57.1 µM. In outline:
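Human CYP2C19 (5nM) with Luciferin-H EGE at 10uM (its KM) in 50mM KPO4 was preincubated with compound for 10 min at 37C. NADPH regeneration started a 60 min 37C reaction. Luciferin was read by luminescence, normalized to 57uM ketoconazole.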

Assay [11] is described as follows: qHTS Assay for Identification of Small Molecule Agonists for Hypoxia Response Element Signaling Pathway (AID 914; active means well fitted activation curve with a large enough effect in the signal ratio, with a control signal flat, not every such curve was filed as active; the % refers to the signal ratio; further: potency means the concentration at half of the fitted maximal effect; on activation: % of control where 0% means no effect). Conditions: ME-180 HRE-bla reporter, beta-lactamase ratio, CoCl2, 17 h; activation: stronger effect = higher value. In outline:
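Compounds in a titration series were added to ME-180 reporter cells alongside an EC50 level of CoCl2. After 17 hours, beta-lactamase activity was read as the 460nm/530nm emission ratio of CCF4, giving AC50 values.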

A short description of assay [12]: qHTS Assay for Lipid Storage Modulators (AID 1519; calls by dose curve). Conditions: Drosophila S3 cells, BODIPY lipid droplet/cell ratio, laser cytometry, cells loaded with oleic acid; for activity change, negative = inhibition: at 57.5 µM (top of the series). In outline: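 Cells seeded at 5,000 per well were treated with compounds over a concentration series and loaded with oleic acid (400 uM, as added). Lipid droplet fluorescence (488 nm excitation, 500-530 nm channel) was read by laser-scanning cytometry and normalized to 20 uM Triacsin C.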

For assay [13], the target named is Dual specificity protein kinase CLK4 (Homo sapiens) (UniProt Q9HAZ1). As to the kind of experiment: qHTS Assay for Inhibitors of CDC-like Kinase 4 (ADP-FP Assay) (AID 1795). Further: nearly all actives have a fitted effect of over 60% in size. Further: potency means the concentration at half of the fitted maximal effect. The note with it: Transcreener ADP fluorescence polarization; series mostly up to 50 µM. In outline: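 FP readout: Orange Transcreener ADP2 tracer (4 nM) plus ADP antibody, read after 30 min at room temperature. Kinase step: 6.25 nM Clk4, 100 uM RS peptide, 1 uM ATP, pH 7.5, 1 h.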
Chain of Dual specificity protein kinase CLK4 (Homo sapiens) (Q9HAZ1 whole entry, looked up): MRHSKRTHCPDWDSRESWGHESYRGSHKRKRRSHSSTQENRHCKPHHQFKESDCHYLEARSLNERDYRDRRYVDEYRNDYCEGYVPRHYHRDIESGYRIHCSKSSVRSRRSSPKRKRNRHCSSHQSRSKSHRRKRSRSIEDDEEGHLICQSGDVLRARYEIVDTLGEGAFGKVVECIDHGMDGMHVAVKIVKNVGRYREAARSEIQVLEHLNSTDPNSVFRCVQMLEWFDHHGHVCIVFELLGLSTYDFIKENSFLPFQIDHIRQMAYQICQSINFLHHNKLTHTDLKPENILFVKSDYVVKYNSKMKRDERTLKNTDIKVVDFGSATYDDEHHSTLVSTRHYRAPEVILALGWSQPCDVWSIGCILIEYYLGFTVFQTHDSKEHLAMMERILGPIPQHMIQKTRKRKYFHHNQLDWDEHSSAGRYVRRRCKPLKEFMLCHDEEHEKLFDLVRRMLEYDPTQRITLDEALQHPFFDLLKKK

Assay [14] addresses Ubiquitin carboxyl-terminal hydrolase 1 (Homo sapiens) (UniProt O94782). As to the kind of experiment: Inhibitors of USP1/UAF1: Pilot qHTS (AID 504865).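 Further: rhodamine fluorescence freed from ubiquitin-rhodamine substrate followed over time; top concentration of the series differs between compounds; on the % scale 0 is the no-effect control and ±100 the full control effect; nearly all actives have a fitted effect of over 35% in size.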 Conditions: purified USP1/UAF1, Ub-rhodamine cleavage fluorescence; series mostly up to 54.9 µM. In outline:
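1nM USP1/UAF1 + cpd, 15 min RT; start w/ Ub-Rho 150nM final; kinetic FL 480/540 nm, 6 reads q60 s. Buffer 50mM HEPES pH 7.8, 0.5mM EDTA, 1mM TCEP, 0.01% Tween-20, 0.1 mg/ml BSA.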

A short description of assay [15]: Primary qHTS for small molecule stabilizers of the endoplasmic reticulum resident proteome: Secreted ER Calcium Modulated Protein (SERCaMP) assay (AID 1508630). Further: on the % scale 0 is the no-effect control and ±100 the full control effect. The note with it: SH-SY5Y GLuc-SERCaMP (Gaussia luciferase released on ER calcium loss) secretion, thapsigargin, luminescence; series mostly up to 38.4 µM. In outline: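 The SH-SY5Y reporter protocol was run at 3 concentrations up to 38.3 uM (primary) or 11 concentrations (follow-up): 16 h compound, 100 nM thapsigargin for 4 h, then extracellular luciferase luminescence.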

Assay [16] can be described thus: NFAT Signaling Pathway (AID 444; active means well fitted curve in either direction with a large enough effect, not every such curve was filed as active;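 further: carbachol stimulus at about its EC50 of 1 µM final; on the % scale 0 is the no-effect control and ±100 the full control effect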). The note with it: Jurkat NFAT-bla M1, carbachol, beta-lactamase ratio, 5 h; at 7.69 µM (top of the series) unless noted. In outline:
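Jurkat cells carrying an NFAT-driven β-lactamase reporter and co-transfected muscarinic M1 receptor were treated with compound plus carbachol (1 uM final, an EC50 level) for 5 h at 37 °C. CCF4 loading followed for 1 h at RT; 460/530 nm ratio gave %activity.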

The nature of assay [17]: Stat Signaling Pathway (AID 446; active means well fitted curve in either direction with a large enough effect, not every such curve was filed as active). Conditions: ME-180 (cervical carcinoma) SIE beta-lactamase reporter, IL-6 stimulated, 5 h; at 7.69 µM (top of the series) unless noted. In outline: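 Compound effects on IL-6-induced STAT reporter activity were measured in ME-180 cells. After overnight culture, cells were co-treated with 40 pM IL-6 for 5 hrs before beta-lactamase substrate loading at room temperature.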

Assay [18] is described as follows: Confirmation and Secondary Assay for Modulators of Hemoglobin Beta Chain Splicing at IVS2 654 locus (AID 910).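 Further: per-well total GFP intensity by laser scanning cytometry after 2-day treatment; % of control where 0% means no effect.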 Conditions: HeLa EGFP-654 splicing reporter, GFP fluorescence, 48 h; series mostly up to 38.3 µM. In outline:
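HeLa cells stably carrying EGFP interrupted by mutant beta-globin IVS2-654 intron (CMV-driven) were treated with compound for 2 days at 37C; corrected splicing was scored as total peak GFP intensity per well (488 nm excitation, 500-520 nm emission).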

The nature of assay [19]: Confirmation and Secondary Assay for Modulators of Hemoglobin Beta Chain Splicing at IVS2 705 locus (AID 930).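 Further: HeLa cells stably expressing the EGFP-705 splicing reporter; % of control where 0% means no effect.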 Conditions: HeLa EGFP-705 splicing reporter, GFP fluorescence, 48 h; series mostly up to 38.3 µM. In outline: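 Assay measures total GFP intensity per well in HeLa EGFP-705 cells after 2 days with compound; mis-splicing normally truncates EGFP, so fluorescence indicates corrected splicing.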

Where [20] appears, read: measured here: cell count channel max response.
The mark [21] stands for this setting: measured here: lipid channel max response.

Inconclusive results are not listed. The source made the active and inactive calls. Unless noted, the call rests on the fitted dose curve; in most records, active means well fitted curve in the direction sought with a large enough effect; inconclusive means small, poorly fitted or top-dose-only effect, or another doubt; inactive means no such curve, though single readings can be large; an effect the other way counts as inactive or inconclusive. Where only a bound is given, the exact number is not on record here.

Chain of Lysosomal acid glucosylceramidase (Homo sapiens) (P04062 whole entry, looked up): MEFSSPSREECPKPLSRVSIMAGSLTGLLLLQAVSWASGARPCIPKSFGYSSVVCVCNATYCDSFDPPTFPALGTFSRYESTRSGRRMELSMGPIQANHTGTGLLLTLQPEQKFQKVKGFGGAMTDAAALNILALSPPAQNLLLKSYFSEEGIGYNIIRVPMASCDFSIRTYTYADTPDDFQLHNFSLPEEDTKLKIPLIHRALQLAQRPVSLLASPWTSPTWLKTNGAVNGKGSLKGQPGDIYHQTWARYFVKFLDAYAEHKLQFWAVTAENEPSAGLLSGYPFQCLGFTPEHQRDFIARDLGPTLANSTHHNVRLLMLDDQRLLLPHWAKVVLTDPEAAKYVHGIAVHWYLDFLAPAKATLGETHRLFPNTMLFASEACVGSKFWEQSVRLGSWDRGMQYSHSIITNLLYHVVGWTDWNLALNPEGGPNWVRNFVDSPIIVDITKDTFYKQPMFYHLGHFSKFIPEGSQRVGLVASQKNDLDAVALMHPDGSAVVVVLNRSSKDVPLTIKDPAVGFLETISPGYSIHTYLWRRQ
Chain of Ubiquitin carboxyl-terminal hydrolase 1 (Homo sapiens) (O94782 whole entry, looked up): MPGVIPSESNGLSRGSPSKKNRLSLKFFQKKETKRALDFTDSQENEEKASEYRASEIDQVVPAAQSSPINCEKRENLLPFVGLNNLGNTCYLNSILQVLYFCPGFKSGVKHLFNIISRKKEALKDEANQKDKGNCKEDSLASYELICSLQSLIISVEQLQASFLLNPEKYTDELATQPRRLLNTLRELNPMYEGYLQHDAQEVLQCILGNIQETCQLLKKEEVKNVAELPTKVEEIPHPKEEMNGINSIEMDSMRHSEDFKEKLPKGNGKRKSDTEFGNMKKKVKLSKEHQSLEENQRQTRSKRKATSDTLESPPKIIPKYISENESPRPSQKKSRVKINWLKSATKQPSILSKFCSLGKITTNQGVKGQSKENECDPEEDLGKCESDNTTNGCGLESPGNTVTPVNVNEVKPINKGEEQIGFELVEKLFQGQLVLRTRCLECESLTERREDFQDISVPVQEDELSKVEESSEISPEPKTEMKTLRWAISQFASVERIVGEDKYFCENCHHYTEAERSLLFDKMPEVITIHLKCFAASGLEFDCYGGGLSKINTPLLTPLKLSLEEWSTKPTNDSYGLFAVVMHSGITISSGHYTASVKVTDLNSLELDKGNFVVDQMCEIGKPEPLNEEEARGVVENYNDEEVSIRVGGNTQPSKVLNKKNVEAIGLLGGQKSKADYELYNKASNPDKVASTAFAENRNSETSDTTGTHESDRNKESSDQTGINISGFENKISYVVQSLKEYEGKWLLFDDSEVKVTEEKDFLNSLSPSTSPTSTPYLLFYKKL
Chain of Cytochrome P450 3A4 (Homo sapiens) (P08684 whole entry, looked up): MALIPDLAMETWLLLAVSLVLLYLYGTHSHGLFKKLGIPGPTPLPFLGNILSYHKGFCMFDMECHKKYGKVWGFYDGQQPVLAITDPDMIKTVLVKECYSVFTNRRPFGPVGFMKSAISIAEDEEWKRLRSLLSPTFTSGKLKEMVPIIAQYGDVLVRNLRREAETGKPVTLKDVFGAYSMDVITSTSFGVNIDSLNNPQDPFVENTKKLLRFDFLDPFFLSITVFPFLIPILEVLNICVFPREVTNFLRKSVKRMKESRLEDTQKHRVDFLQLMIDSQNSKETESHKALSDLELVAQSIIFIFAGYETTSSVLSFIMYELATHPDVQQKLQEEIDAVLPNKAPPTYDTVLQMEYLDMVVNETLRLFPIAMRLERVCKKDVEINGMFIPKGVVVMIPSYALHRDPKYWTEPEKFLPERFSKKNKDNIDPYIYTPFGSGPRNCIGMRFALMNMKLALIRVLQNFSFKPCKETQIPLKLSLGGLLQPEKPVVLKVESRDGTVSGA
Chain of Glucocorticoid receptor (Homo sapiens) (P04150 whole entry, looked up, the tested form may be a part): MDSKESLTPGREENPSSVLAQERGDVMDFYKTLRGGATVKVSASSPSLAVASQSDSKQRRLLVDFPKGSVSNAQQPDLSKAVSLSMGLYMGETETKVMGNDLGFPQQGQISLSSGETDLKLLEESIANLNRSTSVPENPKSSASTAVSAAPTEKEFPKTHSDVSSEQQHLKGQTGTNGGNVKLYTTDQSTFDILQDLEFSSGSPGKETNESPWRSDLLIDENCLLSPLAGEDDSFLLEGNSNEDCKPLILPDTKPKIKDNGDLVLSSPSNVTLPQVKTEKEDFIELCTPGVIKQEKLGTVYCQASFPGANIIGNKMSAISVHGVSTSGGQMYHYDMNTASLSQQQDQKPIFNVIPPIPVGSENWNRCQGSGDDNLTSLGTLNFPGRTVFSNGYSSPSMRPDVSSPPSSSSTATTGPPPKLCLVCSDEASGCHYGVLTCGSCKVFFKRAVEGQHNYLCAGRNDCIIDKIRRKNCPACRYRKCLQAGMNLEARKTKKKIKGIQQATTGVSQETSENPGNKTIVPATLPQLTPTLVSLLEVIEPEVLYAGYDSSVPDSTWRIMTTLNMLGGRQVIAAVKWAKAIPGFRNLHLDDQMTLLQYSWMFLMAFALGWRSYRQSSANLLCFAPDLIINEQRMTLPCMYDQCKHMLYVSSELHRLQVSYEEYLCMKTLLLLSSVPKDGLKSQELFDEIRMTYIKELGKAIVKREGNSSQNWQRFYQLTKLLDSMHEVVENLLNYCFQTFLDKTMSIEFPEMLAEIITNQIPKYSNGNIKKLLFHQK
Chain of Cytochrome P450 2C19 (Homo sapiens) (P33261 whole entry, looked up): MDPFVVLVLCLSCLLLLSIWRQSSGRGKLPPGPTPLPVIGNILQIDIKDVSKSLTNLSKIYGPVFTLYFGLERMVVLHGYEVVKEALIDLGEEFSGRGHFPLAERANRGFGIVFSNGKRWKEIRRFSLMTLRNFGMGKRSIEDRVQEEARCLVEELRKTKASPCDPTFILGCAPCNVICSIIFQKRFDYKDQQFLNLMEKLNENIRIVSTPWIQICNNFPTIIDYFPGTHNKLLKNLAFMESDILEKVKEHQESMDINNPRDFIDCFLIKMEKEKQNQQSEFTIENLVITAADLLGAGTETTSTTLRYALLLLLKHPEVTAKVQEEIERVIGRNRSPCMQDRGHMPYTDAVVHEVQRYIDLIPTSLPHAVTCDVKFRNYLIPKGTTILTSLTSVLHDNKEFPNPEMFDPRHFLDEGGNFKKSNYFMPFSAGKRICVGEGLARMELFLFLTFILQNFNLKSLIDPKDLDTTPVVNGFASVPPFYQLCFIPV
Chain of Cytochrome P450 1A2 (Homo sapiens) (P05177 whole entry, looked up): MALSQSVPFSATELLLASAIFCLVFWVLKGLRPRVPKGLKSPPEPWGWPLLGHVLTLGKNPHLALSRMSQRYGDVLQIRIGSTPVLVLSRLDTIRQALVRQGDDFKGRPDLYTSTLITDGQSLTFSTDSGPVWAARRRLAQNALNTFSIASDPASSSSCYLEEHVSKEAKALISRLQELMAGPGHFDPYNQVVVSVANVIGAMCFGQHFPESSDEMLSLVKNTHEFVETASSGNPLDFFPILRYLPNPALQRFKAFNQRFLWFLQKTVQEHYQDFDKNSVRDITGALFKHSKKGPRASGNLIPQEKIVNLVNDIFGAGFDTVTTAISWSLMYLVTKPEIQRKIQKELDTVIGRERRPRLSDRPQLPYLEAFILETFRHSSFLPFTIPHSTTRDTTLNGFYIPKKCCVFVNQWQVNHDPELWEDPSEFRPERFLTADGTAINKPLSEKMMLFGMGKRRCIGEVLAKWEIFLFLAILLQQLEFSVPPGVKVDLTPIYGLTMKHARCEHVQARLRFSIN

As to `Cc1noc(C)c1-c1ccc2ncnc(NCc3cccnc3)c2c1`, the Potency in [1] was > 11.4 µM (inactive); in assay [3], 0.316 µM (active); in assay [4], > 46 µM (inactive); in [5] it was > 46 µM (inactive); in [8] it was 2.51 µM (active); in assay [10] it was 0.02 µM (active). For the same compound, the Potency in assay [11] is 3.16 µM (active); in assay [13] it was 0.794 µM (active). Besides, the activity change, negative = inhibition was 26.4% (inactive) in assay [2] and -3.3% (inactive) in assay [12]. The call in assay [6] was inactive. Moreover, the Potency entry in [7], in [9], in assay [14] and in assay [15] was “inactive” throughout. The results for the max response in [12] (setting [20]) and in assay [12] (setting [21]) were 10.5% and 6%, respectively.

With `CN(C)c1ncc2ncc(=O)n(C[C@H]3CCCO3)c2n1`, the activity change, negative = inhibition was -16.4% (inactive) in assay [2], -6.33% (inactive) in assay [16] and 5.33% (inactive) in assay [12]. The activity, negative = inhibition in [17] was -10.5% (inactive). The Potency in assay [4] was > 9.22 µM (inactive); in [5] it was > 46 µM (inactive). Also, in assay [6], the compound was called inactive. For the same compound, the Potency entry in assay [7], in assay [13], in assay [14] and in assay [15] was “inactive” throughout. Besides, the max response in assay [12] (setting [20]) was -7.9%; in [12] (setting [21]), -4.59%.

Turning to `COc1ccc(CNc2cc(-c3ccccc3Cl)ncn2)c(OC)c1`, the Potency is > 11.4 µM (inactive) in [1]; > 46 µM (inactive) in [4]; > 46 µM (inactive) in assay [5]; 6.31 µM (active) in assay [8]; 2 µM (active) in assay [10]. Besides, the activity change, negative = inhibition in [2] is -3.31% (inactive); in assay [16], -0.814% (inactive); in [12] it was 5.7% (inactive). Further, the activity, negative = inhibition in assay [17] is 7.16% (inactive). Moreover, in assay [6], the compound was classed as inactive. Besides, the Potency result in assay [9], in [13] and in [15] was “inactive” in each case. Moreover, the max response in assay [12] (setting [20]) was found to be 19.5%; in assay [12] (setting [21]), 25%.

In the case of `COc1ccccc1-c1cncnc1NCc1cccnc1`, the Potency in assay [1] is > 11.4 µM (inactive); in assay [3], 6.31 µM (active); in [4], > 46 µM (inactive); in [5], > 46 µM (inactive); in assay [8] it was 0.501 µM (active); in assay [10], 3.16 µM (active). Also, the activity change, negative = inhibition in [2] is -10.2% (inactive); in assay [16], -4.56% (inactive); in assay [12] it was 7.04% (inactive). For the same compound, the activity, negative = inhibition in [17] was 4% (inactive). Besides, the compound was classed as inactive in assay [6], in assay [18] and in assay [19]. The Potency result in assay [7], in assay [9], in assay [14] and in [15] was “inactive” in each case. Besides, the max response in assay [12] (setting [20]) was found to be 11.1%; in [12] (setting [21]) it was 18.5%.

For the compound `CNc1ncnc2ccc(-c3ccccc3C)cc12`, the Potency in assay [1] is > 11.4 µM (inactive); in [4], > 46 µM (inactive); in assay [5], > 46 µM (inactive); in [13] it was 8.91 µM (active). In addition, the figures for the activity change, negative = inhibition in assay [2], in assay [16] and in assay [12] were -4.22% (inactive), 3.06% (inactive) and -7.2% (inactive), respectively. Moreover, in [17], the activity, negative = inhibition was -3.66% (inactive). The compound was called inactive in assay [6]. The max response was -12.3% in assay [12] (setting [20]) and -15.2% in assay [12] (setting [21]). For the same compound, the Potency result in assay [14] and in assay [15] was “inactive” throughout.

For `CN(C)C(=O)c1ccc(-c2ccc3ncnc(N4CCC(C(=O)O)CC4)c3c2)cc1`, the Potency was > 11.4 µM (inactive) in assay [1], > 46 µM (inactive) in assay [4] and > 46 µM (inactive) in assay [5]. The activity change, negative = inhibition in assay [2] was 0.539% (inactive); in assay [16], 7.54% (inactive); in assay [12], 3.56% (inactive). Also, the activity, negative = inhibition in assay [17] was -4.54% (inactive). For the same compound, the outcome in assay [6] was inactive. Further, the Potency entry in [7], in assay [13], in [14] and in [15] was “inactive” in each case. The activation in [11] is -0.026% (inactive). For the same compound, the max response in assay [12] (setting [20]) came to 20.3%; in [12] (setting [21]) it was 23.2%.

The values above are taken from PubChem BioAssay (NCATS).
